PubChem BioAssay (NCI)
About 83,000 compounds went through this panel and 20% of them were active in at least one assay; those are over-represented in the sample as a whole.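 In brief: 96-well plates, 48 h treatment, single concentration, percent growth endpoint.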 Values without a mark were called inactive. Calls of active or inactive are those of the source. How the source made its calls: active means growth percent below 10; inactive means the rest.

What was measured:
Experiment in all cases: NCI-60 one-dose screen, 48 h (100 = growth as untreated, 0 = no growth, -100 = all killed)
Conditions in all cases: 10 µM unless noted
[1] = tested on: NCI-H23 lung
[2] = tested on: NCI-H226 lung
[3] = tested on: NCI-H322M lung
[4] = tested on: HOP-62 NSCLC
[5] = tested on: NCI-H460 lung
[6] = tested on: NCI-H522 lung
[7] = tested on: A549/ATCC NSCLC
[8] = tested on: 786-0 renal
[9] = tested on: COLO 205 colon
[10] = tested on: DU-145 prostate
[11] = tested on: K-562 leukemia
[12] = tested on: MALME-3M melanoma
[13] = tested on: MDA-MB-231 breast
[14] = tested on: RXF 393 renal
[15] = tested on: SF-268 CNS
[16] = tested on: SF-295 CNS
[17] = tested on: SF-539 CNS
[18] = tested on: UACC-257 melanoma
[19] = tested on: M14 melanoma

O=C(Nc1ccc(Br)cc1)c1ccc(Cl)c(Cl)c1
growth [1]: 26.2% | growth [2]: 61.8% | growth [3]: 42.3% | growth [4]: 98.3% | growth [5]: 14% | growth [6]: 60.2% | growth [7]: 63.4% | growth [8]: 73.1% | growth [9]: 83.9% | growth [10]: 34.7% | growth [11]: 12.9% | growth [12]: 48.5% | growth [13]: 56% | growth [14]: 112% | growth [15]: 73.6% | growth [16]: 6.6% (active) | growth [17]: 67.5% | growth [18]: 102% | growth [19]: 64.5%

CC1CCCN(CCCCOc2ccc(-c3ccc(C#N)cc3)cc2)C1 (configuration not stated)
growth [1]: 82.6% | growth [2]: 93.4% | growth [3]: 99.9% | growth [4]: 97.7% | growth [5]: 99.1% | growth [6]: 59.6% | growth [7]: 60.2% | growth [8]: 90.1% | growth [9]: 75.1% | growth [10]: 101% | growth [11]: 62% | growth [12]: 120% | growth [13]: 84.6% | growth [14]: 94.6% | growth [15]: 92.5% | growth [16]: 94.6% | growth [17]: 98.4% | growth [18]: 66.6% | growth [19]: 83.2%

C/C(=N\NC(=O)CSc1nc2ccccc2c(=O)n1CCc1ccc(S(N)(=O)=O)cc1)c1ccc(Br)cc1
growth [1]: 60.4% | growth [2]: 95.2% | growth [3]: 97.2% | growth [4]: 77.4% | growth [5]: 30.8% | growth [6]: 62.5% | growth [7]: 47.3% | growth [8]: 49.8% | growth [9]: 93.6% | growth [10]: 99% | growth [11]: 54.3% | growth [12]: 54.4% | growth [13]: 36.9% | growth [14]: 99.1% | growth [15]: 99.4% | growth [16]: 89.9% | growth [17]: 83.1% | growth [18]: 83.3% | growth [19]: 70.3%

CN(C)CCCN1c2ccccc2CCc2ccccc21
growth [1]: 129% | growth [2]: 104% | growth [3]: 108% | growth [4]: 82.2% | growth [5]: 113% | growth [6]: 88.2% | growth [7]: 95.8% | growth [8]: 95.7% | growth [9]: 78% | growth [10]: 113% | growth [11]: 94.9% | growth [12]: 151% | growth [13]: 79% | growth [14]: 78.6% | growth [15]: 95.1% | growth [16]: 106% | growth [17]: 117% | growth [18]: 103% | growth [19]: 128%

COc1ccc(Cl)cc1Nc1nc(C(F)(F)F)ccc1C(=O)NN
growth [1]: 39.9% | growth [2]: 24.1% | growth [3]: 4.64% (active) | growth [4]: -30.8% (active) | growth [5]: 70.3% | growth [6]: 12.9% | growth [7]: 47.6% | growth [8]: 2.09% (active) | growth [9]: 12.5% | growth [10]: 40% | growth [11]: 55.7% | growth [12]: 8.85% (active) | growth [13]: 5.57% (active) | growth [14]: -3.01% (active) | growth [15]: 26.4% | growth [16]: 16.7% | growth [17]: 31.2% | growth [18]: 28.3% | growth [19]: 38%

COc1ccc(Nc2nc(N)nc3c(=O)[nH]ccc23)cc1
growth [1]: 85.8% | growth [2]: 105% | growth [3]: 103% | growth [4]: 111% | growth [5]: 107% | growth [6]: 99.5% | growth [7]: 104% | growth [8]: 106% | growth [9]: 118% | growth [10]: 114% | growth [11]: 69% | growth [12]: 150% | growth [13]: 110% | growth [14]: 133% | growth [15]: 106% | growth [16]: 106% | growth [17]: 104% | growth [18]: 131% | growth [19]: 108%

CCCCOc1nc2ccccc2cc1/C=C/c1cc(/C=C/c2cc3ccccc3nc2OCCCC)n(-c2ccccc2)n1
growth [1]: 103% | growth [2]: 95.5% | growth [3]: 94.9% | growth [4]: 91.2% | growth [5]: 103% | growth [6]: 85.8% | growth [7]: 102% | growth [8]: 107% | growth [9]: 99.6% | growth [10]: 113% | growth [11]: 99% | growth [12]: 104% | growth [13]: 103% | growth [14]: 106% | growth [15]: 107% | growth [16]: 114% | growth [17]: 110% | growth [18]: 96.4% | growth [19]: 99.7%

Cc1c(C(=O)CCl)c(=O)n(-c2ccccc2)n1C
growth [1]: 72.7% | growth [2]: 104% | growth [3]: 101% | growth [4]: 105% | growth [5]: 81.2% | growth [6]: -34.4% (active) | growth [7]: 83.5% | growth [8]: 88.6% | growth [9]: 48.7% | growth [10]: 42.4% | growth [11]: 53% | growth [12]: 48.1% | growth [13]: 97.7% | growth [14]: 38.7% | growth [15]: 84.5% | growth [16]: 87.3% | growth [17]: 71.7% | growth [18]: 52.1% | growth [19]: 52.3%
